PubChem BioAssay AID485297 (National Center for Advancing Translational Sciences (NCATS), 2010)
Among all 320,000 compounds or so, about 9,100 (2.8%) were called active. Entries that show only a call come without a potency. Not shown: some 3% with an inconclusive outcome. The full list was thinned out, with actives kept by preference. A number with no mark means an inactive call. Calls come from the whole dose curve; as a rule, active = well fitted activation curve with a large enough effect; inconclusive = small, poorly fitted or top-dose-only effect; inactive = no such curve, though single readings can be large or run the other way.

test: qHTS Assay for Rab9 Promoter Activators; settings: Huh7 Rab9 promoter-luciferase reporter, luminescence, 24 h; series mostly up to 9.22 µM; note: nearly all actives have a fitted effect of over 60% in size
Outline: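 Quantitative HTS format; Huh7 Rab9-luciferase reporter cells (1500/well) receive compound 2 h post-plating, incubate 24 h at 37 °C, then get luciferase reagent for 10 min before luminescence reading.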
Potency is the fitted concentration of half-maximal effect.

SMILES	Potency	activation, negative = inhibition
COc1ccc(-c2csc3nc(-c4ccccc4F)oc(=O)c23)cc1OC	inactive	–
CN(CC(=O)Nc1ccc(F)cc1)CC(=O)N1CCCCC1	inactive	–
S=C(Nc1cccnc1)Nc1ccccn1	–	-1.03% [at 1.84 µM]
Cc1ccc(S(=O)(=O)N2CCCCC2)cc1C(=O)N1CCN(CCO)CC1	inactive	–
NS(=O)(=O)c1ccccc1NC(=O)c1c(O)c2ccccc2[nH]c1=O	0.447 µM (active)	–
Cc1cccc(-c2nc(Nc3ccc(O)cc3)c3ccccc3n2)c1	inactive	–
O=C(CSc1nc2ccccc2c(=O)n1-c1ccc(F)cc1)NC1CC1	inactive	–
COc1cc(C(=O)NCC(c2ccco2)N2CCCC2)ccc1OCc1ccccc1 (stereo not drawn)	inactive	–
CCc1nnc(NC(=O)CCCSc2nc3ccccc3[nH]2)s1	inactive	–
CC1CCCC(NC(=O)c2cc(-c3ccncc3)nc3ccccc23)C1C (stereo not drawn)	inactive	–
C[C@H](NC(=O)c1ccccc1)C(=O)OCC(=O)c1c[nH]c2ccccc12	inactive	–
Cc1cc(C(=O)NNC(=O)c2ccccc2O)c(C)o1	inactive	–
COc1ccc(N2CCN(C(=O)/C(C#N)=C/c3ccccc3)CC2)cc1	inactive	–
Cc1cc(C)cc(NC(=O)N2CCCCCCC2)c1	inactive	–
N#CC(=C1CCCC1)c1nc(-c2ccc(Cl)cc2)cs1	3.16 µM (active)	–
CN(Cc1cnccn1)C(=O)c1cc(COc2cccc(C(F)(F)F)c2)on1	inactive	–
CCCC(=O)N1c2ccc(-c3csc(N)n3)cc2CC1C (stereo not drawn)	2.82 µM (active)	–
O=C(COC(=O)c1ccncc1)c1ccccc1	inactive	–
CC1CCN(c2ccc(-c3ccc(NC(=O)c4ccco4)cc3)nn2)CC1	3.55 µM (active)	–
Fc1ccc(COc2cccc(-c3n[nH]c(=S)o3)c2)cc1	inactive	–
O=C(Nc1ccc(Sc2ccc(Br)cc2)cc1)c1ccco1	inactive	–
Cc1ccc(Oc2cnn(-c3ccccc3)c(=O)c2Br)cc1	inactive	–

SMILES	Potency	activation, negative = inhibition
O=C1COc2ccc(C(=O)CSc3ccc(Br)cc3)cc2N1	inactive	–
C=CCN(CC=C)C(=O)CN1C(=O)c2ccccc2C1=O	inactive	–
N#Cc1ccc(CSc2nnc3ccccn23)cc1	inactive	–
Cc1nnc2n1N=C(c1ccccc1)CS2	inactive	–
Nc1c(N(Cc2ccco2)C(=O)c2cccc(F)c2)c(=O)[nH]c(=O)n1Cc1ccccc1	inactive	–
CCCC(=O)N(CCN1CCOCC1)c1nc2ccc(OCC)cc2s1	inactive	–
COc1ccc(/C(C)=N/NC(=O)c2ccc3nc[nH]c3c2)cc1	inactive	–
O=C(CN1C(=O)NC2(CCCCC2)C1=O)N1CCN(C(=O)c2cccs2)CC1	inactive	–
Cc1nn2c(=O)cc(COC(=O)c3ccc(NC(=O)C(C)(C)C)cc3)nc2s1	inactive	–
Cc1nnc(C)n1/N=C/c1ccc(C(C)C)cc1	inactive	–
CC(C)(C)NC(=O)CSC(=Nc1ccccc1F)NC#N	3.98 µM (active)	–
Cc1cc(F)ccc1S(=O)(=O)Nc1ccc(C(=O)N(C)Cc2ccco2)cc1	inactive	–
COc1cccc(N2CCN(CC(=O)Nc3ccnn3C3CCCC3)CC2)c1	inactive	–
Oc1ccc(CN2CCN(c3ncccn3)CC2)cc1	inactive	–
O=C(Nc1ccccc1)c1ccc(NC(=O)c2cccs2)cc1	inactive	–
C=CCN1CCN(C(=O)CCCc2ccccc2)CC1	0.1 µM (active)	–
O=C(Nc1cccnc1)c1cc(Cl)ccc1Cl	inactive	–
O=C(Nc1ccc(Cl)cc1)c1cccc(OC(=S)N2CCOCC2)c1	inactive	–
Cc1ccc(NC(=O)CCN2C(=O)c3ccccc3C2=O)cc1C	inactive	–
CC(C)C(=O)Nc1ccc2c(c1)oc1ccccc12	0.891 µM (active)	–
CCCc1nnc(NC(=O)c2cc(OC)cc(OC)c2)s1	inactive	–
Cc1ccc(-c2csc(NC(=O)Cn3[nH]c(=O)c4ccccc4c3=O)n2)cc1	inactive	–

SMILES	Potency	activation, negative = inhibition
CCOC(=O)c1sc(NC(=O)C2CSC3(C)CCC(=O)N23)nc1C (stereo not drawn)	inactive	–
O=C(CNC(=O)C(c1ccccc1)c1ccccc1)N/N=C\c1ccc2c(c1)OCO2	inactive	–
COc1ccc(CC2c3cc(OC)c(OC)cc3CC[N+]2(C)CCC(=O)OCCCCCOC(=O)CC[N+]2(C)CCc3cc(OC)c(OC)cc3C2Cc2ccc(OC)c(OC)c2)cc1OC (stereo not drawn)	inactive	–
CCc1ccc(NC2Nc3cc(C)nn3S2)cc1 (stereo not drawn)	3.55 µM (active)	–
Nc1c(N(CCCO)C(=O)C2CCCC2)c(=O)[nH]c(=O)n1Cc1ccccc1	inactive	–
Cc1ccc(S(=O)(=O)N(C)C)cc1NC(=O)CN1c2cccc3cccc(c23)S1(=O)=O	inactive	–
CCOC(=O)c1cc2c(nc1NC(=S)Nc1ccccc1)CC(C)(CC)OC2 (stereo not drawn)	inactive	–
Cn1c2cc(B(O)O)sc2c2cnn(Cc3ccccc3F)c(=O)c21	inactive	–
CCOc1ccc(OCC(=O)OC(C)C(=O)NC2CCCCC2C)cc1 (stereo not drawn)	inactive	–
O=c1c2ccccc2ncn1/N=C/c1ccccc1	0.447 µM (active)	–
Cc1ccc(C(=O)CN2C(=O)NC3(CCOc4ccccc43)C2=O)s1 (stereo not drawn)	inactive	–
O=C(Nc1ccc(Br)cn1)c1ccc([N+](=O)[O-])cc1Cl	2.51 µM (active)	–
COc1cc(SC)ccc1C(=O)N(Cc1ccccc1)c1ccccc1	inactive	–
CCC(C)NC(=O)CCCc1ccccc1 (stereo not drawn)	inactive	–
CC(C)(C)OC(=O)N[C@H](C(=O)OC(C)(C)C)c1ccc(Br)cc1	inactive	–
CC(=O)NC1C(Oc2ccc(C)cc2)OC2COC(c3ccco3)OC2C1O (stereo not drawn)	inactive	–
O=C(NCCSc1ccccc1)c1ccco1	3.55 µM (active)	–
CCN(C(=O)COC(=O)CCOc1cccc(C)c1)c1c(N)n(Cc2ccccc2)c(=O)[nH]c1=O	inactive	–
CN(c1ccccc1)S(=O)(=O)c1cccc(NC(=O)Cc2ccc(Cl)cc2)c1	inactive	–
CC(=O)c1ccc(N2CCN(CC(O)c3ccccc3)CC2)cc1 (stereo not drawn)	inactive	–
Cc1cc(O)c(NC(=O)c2ccc(C)c([N+](=O)[O-])c2)cc1C	2.82 µM (active)	–
CC(C)C(=O)OCC(=O)Nc1ccc2c(c1)CCC2	inactive	–

SMILES	Potency	activation, negative = inhibition
Cc1cc(NC(=O)CSc2nc3c(cc2C#N)CCCCC3)no1	2 µM (active)	–
CC(=O)Oc1ccc2c(=O)oc(-c3ccc([N+](=O)[O-])cc3)nc2c1	inactive	–
Cc1ccc(S(=O)(=O)N(C)CC(=O)NCC(c2ccc(F)cc2)N2CCOCC2)cc1 (stereo not drawn)	inactive	–
COc1cc(OC)cc(-c2nnc(N(C)C(=O)c3ccncc3)s2)c1	inactive	–
COCCN(Cc1ccccc1)C(=O)Cc1ccc(S(=O)(=O)N2CCOCC2)s1	inactive	–
Cc1cc(C)cc(NC(=O)C(OC(=O)c2ccc(O)cc2)c2ccccc2)c1 (stereo not drawn)	inactive	–
Cc1ccc(-c2noc(CSc3nnc(-c4ccncc4)n3-c3ccc(F)cc3)n2)cc1	inactive	–
c1ccc(-c2noc(-c3cccs3)n2)nc1	0.355 µM (active)	–
O=C(Nc1ncccc1O)c1ccc(S(=O)(=O)N2CCCCCC2)cc1	inactive	–
Cc1ccc(-c2cc(C(=O)N/N=C/C=C/c3ccco3)c3ccccc3n2)cc1C	inactive	–
COc1cc(C(=O)NCC2(c3ccccc3)CCCC2)ccc1OC(C)C	inactive	–
c1csc(-c2cn3c(n2)SCC3)c1	inactive	–
O=[N+]([O-])c1ccc(NC(=S)N2CCN(c3ccccn3)CC2)cc1	inactive	–
Cc1ccc(Nc2nnc(SCC(=O)c3cc4ccccc4o3)s2)cc1C	inactive	–
CC(=O)Nc1ccc(-c2nc3ccccc3o2)cc1	1 µM (active)	–
Cc1cc(OCc2cc(C(=O)NCc3cc(C(C)C)no3)no2)cc(C)c1Cl	1 µM (active)	–
O=C(Nc1ccc(Br)cc1)C1CCC(=O)N1Cc1ccccc1Cl (stereo not drawn)	inactive	–
O=C(CCCc1ccccc1)NCc1ccccc1	inactive	–
COc1ccc(OC)c(-c2csc(NC(=O)COC(=O)C3CC3)n2)c1	inactive	–
CC(C)CNC(=O)C(=O)Nc1ccc(N(C)C)cc1	3.16 µM (active)	–
Cc1nc(SCC(=O)NC2CCCCC2C)c(C#N)c(C)c1C (stereo not drawn)	inactive	–
O=C1CCN(C(=S)NCCc2ccccc2)CC1	inactive	–

SMILES	Potency	activation, negative = inhibition
COc1ccc([C@H]2CC(=O)C=C(c3ccc(OC(F)(F)F)cc3)C2)cc1OC	inactive	–
CN(C)CCCN(C(=O)c1ccc(S(=O)(=O)N2CCCCCC2)cc1)c1nc2ccc(Br)cc2s1	inactive	–
CN(C(=O)CSc1nnc(-c2ccc(C(C)(C)C)cc2)n1C)C1CCS(=O)(=O)C1 (stereo not drawn)	inactive	–
O=C(CCNC(=O)c1ccc(Br)cc1)NCCCc1ccccc1	inactive	–
NC(=O)c1ccsc1NC(=O)COC(=O)COc1ccc(C=O)cc1	inactive	–
Cc1cc(C)c(CN2CCN(C(=O)Cn3ccc(NC(=O)OCc4ccccc4)nc3=O)CC2)c(C)c1	inactive	–
O=C(NCC1CCCO1)c1ccc(S(=O)(=O)Nc2ccc(F)cc2)cc1 (stereo not drawn)	inactive	–
COc1ccc(-n2nnnc2-c2nc3ccccc3s2)cc1	2.82 µM (active)	–
COc1cccc(C(=O)Nc2cccnc2)c1OC	inactive	–
CCC(=O)Nc1ccc2nn(-c3ccc(F)cc3)nc2c1	0.631 µM (active)	–
Cc1nonc1NC(=O)CSc1nc2ccccc2cc1C#N	inactive	–
Cc1onc(-c2ccccc2)c1C(=O)N1CCN(S(=O)(=O)c2ccccc2C(F)(F)F)CC1	inactive	–
CC1(C)NC(=O)N(CC(=O)N2CCN(S(=O)(=O)c3ccccc3F)CC2)C1=O	inactive	–
CCNC(=O)N1CCN(S(=O)(=O)c2ccc3c(c2)OCCCO3)CC1	inactive	–
CN(C)c1ccnc(Nc2ccc(F)cc2)c1C#N	inactive	–
COc1cccc(OCC(=O)Nc2ccccc2C(N)=O)c1	2.82 µM (active)	–
C=CC1(C)CC(=O)C2(O)C(C)(O1)C(OC(C)=O)C(O)C1C(C)(C)CCC(O)C12C (stereo not drawn)	inactive	–
CC(=O)Nc1ccc(S(=O)(=O)N2CCn3cccc3C2C)cc1 (stereo not drawn)	inactive	–
Cn1nc(-c2ccccc2)c2cc([N+](=O)[O-])ccc21	inactive	–
CCOC(=O)c1cc(C(C)C)sc1NC(=O)COC(=O)c1nccnc1N	inactive	–
